Compound activity as filed in PubChem BioAssay.
Hits are enriched below; roughly 4.6% of the tested compounds scored in any of these assays.
CF NFkB block – cystic fibrosis NF-kB activation inhibition; inhibition, % at 5 µM; AID 588850; 360,000 tested, 0.86% active; KKLEB NF-kB-GFP reporter, PAF-induced, GFP fluorescence overnight;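 active = at least 50% inhibition at 5 µM, scaled per plate between neutral and stimulator controls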;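 note: PAF is a Pseudomonas aeruginosa culture filtrate used as stimulus; plate controls were PAF-stimulated DMSO wells for no effect and unstimulated DMSO wells for full effect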
HIF-2a block – blocks HIF-2a reporter activity; 786-0 RCC cells HIF-2a reporter, luciferase luminescence, overnight; inhibition, % at 18.8 µM; 360,000 tested, 0.72% active;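 active = inhibition of the luminescence signal of 40% or more relative to plate controls, in a single-dose primary screen at 18.75 µM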
Mdm2-MdmX inh – disrupts the human Mdm2-MdmX interaction. SaOS-2 split-luciferase Mdm2/MdmX complementation, luminescence. inhibition, % at 8 µM. 330,000 tested, 3% active. AID 485346;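 active = inhibition of at least 50% at 8 µM in the primary screen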
ABHD5-PLIN5 inh – ABHD5-PLIN5 protein interaction inhibition. 360,000 tested, 0.78% active. Split G. princeps luciferase complementation, luminescence, 4 h. inhibition, % at 4 µM;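 active = inhibition above the mean inhibition across every tested compound plus 3 SD, cut at about 22% in these data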;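 note: 0% = DMSO only wells and the 100% control is not disclosed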
KKLEB cytotox – reduces viability of KKLEB cystic fibrosis airway cells | KKLEB CF airway cells viability, ATPlite luminescence, overnight; active compounds read low; cells stimulated with P. aeruginosa culture filtrate | activity change (cytotoxicity), % at 5 µM | 360,000 tested, 0.36% active | AID 602141;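 active = corrected activity change at or below -50% at 5 µM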
Peg3 prom inh – reduces Peg3 promoter-driven luciferase expression in HeLa | 360,000 tested, 1.7% active | inhibition, % at 20 µM | AID 588405 | HeLa PEG-Prom luciferase reporter, luminescence, overnight;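 active = inhibition of at least 50% at 20 µM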
ABHD5 PLIN5 conf – confirmation of human ABHD5-PLIN5 interaction inhibitors; shares compounds with ABHD5-PLIN5 inh; biochemical ABHD5-PLIN5 interaction, luminescence; inhibition, % at 4 µM; 2,200 tested, 67% active; in the data active = inhibition above about 23%;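 note: 0% = DMSO vehicle wells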
HNF4 split-luc – active in HNF4 split-luciferase counter-screen for ABHD5-PLIN5 inhibitors; shares compounds with ABHD5-PLIN5 inh; HNF4 dimerization, luminescence, biochemical; inhibition, % at 4 µM; 2,200 tested, 77% active;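 active = mean inhibition across replicate wells exceeding the computed hit threshold, cut at about 13% in these data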;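 note: light from luciferase halves that rejoin when HNF4 fusion proteins dimerize; 0% = DMSO only wells and the 100% control is not given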
Starred values were filed as active, the others as inactive; . = no result given; ! = not confirmed by another sample.

SMILES	CF NFkB block	HIF-2a block	Mdm2-MdmX inh	ABHD5-PLIN5 inh	KKLEB cytotox	Peg3 prom inh	ABHD5 PLIN5 conf	HNF4 split-luc
CCOc1ccc(N2C(=O)NC(=O)/C(=C\c3ccccc3[N+](=O)[O-])C2=O)cc1	-13.7	9.1	-25.6	28.0*	2.7	13.4	87.0*	84.9*
CNS(=O)(=O)c1ccc(N=Cc2c(O)n(-c3ccccc3)c(=O)[nH]c2=O)cc1	0.3	6.8	7.6	40.2*	1.0	-2.7	6.1	21.8*
O=c1[nH]sc2cc(F)ccc12	-18.1	26.4	.	80.7*	3.2	8.8	39.7*	112.7*
C=C1[C@H]2CC[C@H]3[C@]4(C)C[C@H](O[C@@H]5OC(CO)[C@@H](OSOOO)[C@H](OS(=O)(=O)O)[C@H]5OC(=O)CC(C)C)C[C@@H](C(=O)O)[C@H]4CC[C@]3(C2)[C@H]1O (some centres not stated)	1.1	0.9	1.6	-19.9	12.6	12.9	.	.
CN1C2CCC1/C(=C/c1ccccn1)C(=O)/C2=C\c1ccccn1	98.9*	88.4*	.	97.9*	-91.3*	99.4*	104.0*	108.9*
Clc1cc(Cl)c(-c2cc(Cl)c(Cl)cc2Cl)cc1Cl	1.8	-3.6	-4.7	2.2	8.6	4.1	.	.
O=c1[nH]c(=O)n(CC2CCCO2)c(O)c1/C=C1\C=Nc2ccccc21 (configuration not stated)	-7.9	2.0	-1.5	26.6*!	5.0	-6.0	11.2	18.0*
c1cncc(CNCCN2CCNCC2)c1	-27.6	14.8	.	1.2	5.7	11.4	.	.
CNC(=S)N(C)CCc1cc2c(c(OC)c1/C=C1/C(=O)NC(=O)N(C)C1=O)OCO2	7.8	5.9	25.3	35.5*	-6.0	2.2	8.8	18.1*
C=CCn1c(O)c(C(C)=Nc2cccc(C(F)(F)F)c2)c(=O)[nH]c1=O	-22.0	3.6	7.2	97.9*	-3.1	10.7	-2.5	18.0*
O=C1NC(=S)NC(=O)C12C(c1ccc(F)cc1)NC(=S)NC2c1ccc(F)cc1 (configuration not stated)	-4.9	11.2	4.3	24.2*	0.6	15.9	78.9*	63.1*
C=CCn1cc(C=C2C(=O)N(C)C(=O)N(C)C2=O)c2ccccc21	-5.1	-9.8	-8.5	23.3*	-2.8	0.0	6.9	4.9
O=C1NC(=S)NC(=O)C12C(c1ccccc1)NC(=S)NC2c1ccccc1 (configuration not stated)	2.3	19.3	8.2	29.3*	-9.4	-8.1	61.0*	39.0*
COc1ccc(N2C(=O)NC(=O)/C(=C\c3ccccc3[N+](=O)[O-])C2=O)cc1	7.2	1.1	9.7	23.2*	-2.5	1.3	81.2*	85.3*
CCc1ccc(CNCCc2ccc(F)cc2)cc1	-12.4	13.2	8.6	3.2	-3.1	-1.9	.	.
Nc1c(C(=O)NCCN2CCOCC2)c2nc3ccccc3nc2n1Cc1ccccc1	7.8	19.6	24.8	11.8	-18.9	27.5	.	.
COC(=O)C1=C(c2cc3ccccc3o2)C[C@@H]2CC[C@H]1N2C(=O)NCc1ccco1	19.6	-6.9	21.2	23.3*	-30.1	-1.5	7.9	10.8
Clc1cccc(N2Cc3cc(-c4ccccc4)ccc3-n3nncc3C2)c1	48.2	11.4	.	71.7*	-36.2	101.1*	47.0*	26.6*
O=C(c1ccccc1)C(Cc1ccccc1)N1CCOCC1 (configuration not stated)	-14.3	6.4	.	-4.0	2.2	1.1	.	.
O=C(Cn1ncn2c(cc3cc(F)ccc32)c1=O)N1CCC2(CC1)OCCO2	4.1	-1.0	14.8	1.0	-3.7	0.1	.	.
O=P1(NCCCn2cc[n+](Cc3nc4ccccc4[nH]3)c2)C=C(c2ccccc2)OC(c2ccccc2)=C1	-0.2	-3.7	2.0	26.2*	5.4	-16.5	12.4	-0.8
CCNC(=S)N(C)CCc1cc2c(c(OC)c1C=C1C(=O)N(C)C(=O)N(C)C1=O)OCO2	13.0	8.7	6.4	29.2*	-7.0	11.5	10.3	18.2*
COc1ccc(-n2c(O)c(/C=C3\C=Nc4ccc(Br)cc43)c(=O)[nH]c2=O)cc1	18.7	31.4	19.5	36.2*	1.7	39.2	36.1*	29.0*
O=C(O)c1ccccc1-c1ccc(C=C2C(=O)N(c3ccccc3)C(=S)N(c3ccccc3)C2=O)o1	4.8	-20.5	15.7	-1.9	7.4	-4.5	.	.
COC(=O)C1=C(c2ccc(F)cc2OCc2ccccc2)C[C@@H]2CC[C@H]1N2C(=O)NCCCOC(C)C	13.8	15.0	15.6	2.2	-0.1	6.7	.	.
SMILES	CF NFkB block	HIF-2a block	Mdm2-MdmX inh	ABHD5-PLIN5 inh	KKLEB cytotox	Peg3 prom inh	ABHD5 PLIN5 conf	HNF4 split-luc
Cc1ccc(-n2c(=O)[nH]c3ccccc3c2=O)cc1[N+](=O)[O-]	-10.6	-108.1	.	4.3	-29.0	-79.0	.	.
O=C(NCc1ccccc1)c1cccn(Cc2ccccc2)c1=O	-1.5	-6.5	0.4	9.1	-4.3	-1.4	.	.
CCN1C(=O)CC(=O)N(CC)C1=S	2.5	8.9	.	-8.6	14.8	11.8	.	.
CCOc1cccc(N2C(=O)CC(=O)NC2=O)c1	2.4	3.5	18.4	17.2	-1.0	1.6	.	.
c1ccc2nc(N3CCNCC3)ccc2c1	6.7	-6.5	-15.7	5.0	-4.5	-6.3	.	.
CNS(=O)(=O)c1ccc(-c2ccc(C=C3C(=O)NC(=O)NC3=O)o2)cc1	-37.4	-112.4	3.9	24.8*	26.4	-3.4	93.7*	98.5*
CCOC(=O)C1(c2ccccc2)CCN(CC(=O)c2ccc(NC(C)=O)cc2)CC1	-8.6	3.3	.	4.1	1.0	0.1	.	.
COC(=O)Cn1cc(/C=C2\C(=O)NC(=O)N(c3ccccc3)C2=O)c2ccccc21	-10.1	25.2	4.9	24.3*	-4.7	10.5	43.6*	37.9*
Cc1ccc(N2C(=O)NC(=O)/C(=C\c3cn(CC(=O)O)c4ccccc34)C2=O)cc1	-6.0	12.2	16.1	26.7*	5.5	-7.9	25.0*	18.9*
C#C[C@]1(O)CCC2C3C(=O)C=C4C(Cl)=CCC[C@]4(C)C3CC[C@@]21C (some centres not stated)	43.6	21.3	.	-0.5	-18.0	38.5	.	.
COc1cccc(N2C(=O)CC(=O)NC2=O)c1	-4.6	9.9	8.0	27.3*	-2.8	2.1	8.1	31.8*
CC1=NN(c2ccccc2)C(=O)/C1=C/c1c(O)[nH]c(=O)[nH]c1=O	0.6	9.9	25.8	-22.3	5.9	21.5	.	.
CN(C)CC1CCCCC1OC(=O)Cc1ccc(Cl)c([N+](=O)[O-])c1 (configuration not stated)	8.7	11.5	10.7	-4.8	-2.5	17.6	.	.
O=C1NC(=O)N(c2ccc(Br)cc2)C(=O)/C1=C/c1ccsc1	-8.3	8.1	18.1	19.1	10.1	15.4	.	.
